Assay outcomes (PubChem)
BAZ2B inh: BAZ2B (human) inhibition; AlphaScreen BAZ2B-H3K14Ac peptide displacement; Potency, µM (titrated, usually from 114 µM), most hits filed as inhibitors; hit rate 4.4% among 360,000; also: nearly all actives have a fitted effect of over 60% in size
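AlphaScreen luminescence quantifies BAZ2B engagement of H3K14Ac peptide; the protein and biotinylated peptide are both at 50 nM final, buffer PBS pH 7.4 with 0.01% Tween-20, all steps at room temperature.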
G9a inh: inhibitors of human histone lysine methyltransferase G9a | AID 504332 | Q96KQ7 | Potency, µM (doses to about 102 µM), hits mostly inhibitors | hit rate 8.8% among 350,000 | G9a H3K9 monomethylation, AlphaScreen, 2 h; also: nearly all actives have a fitted effect of over 75% in size
Target sequence (Q96KQ7 913-1193 limits assumed): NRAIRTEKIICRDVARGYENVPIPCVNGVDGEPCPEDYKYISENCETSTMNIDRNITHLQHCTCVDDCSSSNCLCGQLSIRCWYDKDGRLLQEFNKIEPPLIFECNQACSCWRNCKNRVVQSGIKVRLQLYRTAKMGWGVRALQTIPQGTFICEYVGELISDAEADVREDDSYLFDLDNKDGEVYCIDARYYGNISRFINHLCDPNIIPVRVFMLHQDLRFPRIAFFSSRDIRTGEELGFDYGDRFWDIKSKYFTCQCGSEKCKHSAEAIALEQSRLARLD
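Quantitative HTS format: methyltransferase activity on a biotin-tagged H3K9 peptide is measured by AlphaScreen, using a rabbit anti-monomethyl-H3K9 antibody with streptavidin donor and anti-IgG acceptor beads. Final levels are 20 nM enzyme, 500 nM peptide, 20 uM SAM; 2 h RT.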
Sfp PPTase inh: inhibitors of Bacillus subtilis Sfp phosphopantetheinyl transferase. Potency, µM, most hits filed as inhibitors. hit rate 3.5% among 310,000. Q9F4F7. AID 1490. Biochemical Sfp PPTase activity, qHTS;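 also: the enzyme is Sfp with the accession as filed and its product quenches rhodamine fluorescence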
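Fluorescence-quenching assay: 15 nM Sfp-PPTase preincubated 15 min at room temperature with compound, then 5 uM rhodamine-CoA and 12.5 uM BHQ-2-labelled YbbR peptide added. Fluorescence (ex 525/em 598 nm) read at start and after 30 min; difference gives rate.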
HP1b chromo inh: inhibitors of HP1-beta chromodomain binding to methylated histone tails; AlphaScreen HP1-beta / biotin-H3K9me3 peptide binding; P83916; hit rate 0.56% among 390,000; Potency, µM (highest dose often 114 µM), actives largely listed as inhibitors; also: nearly all actives have a fitted effect of over 70% in size
Target sequence (P83916 whole entry, looked up): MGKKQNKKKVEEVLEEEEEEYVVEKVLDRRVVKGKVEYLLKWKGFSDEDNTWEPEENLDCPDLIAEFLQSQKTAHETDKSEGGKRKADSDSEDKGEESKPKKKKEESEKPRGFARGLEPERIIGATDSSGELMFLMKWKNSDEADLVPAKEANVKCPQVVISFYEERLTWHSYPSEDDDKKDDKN
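HP1-beta protein (50 nM final) preincubated 30 min at room temperature with biotinylated H3(1-18)K9me3 peptide (50 nM) in PBS pH 7.4, 0.01% Tween-20, then compound added for 30 min. AlphaScreen streptavidin donor/nickel chelate acceptor beads (10 ug/mL final), 30 min dark, luminescence read.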
JMJD2A Tudor inh: blocks the human JMJD2A Tudor domain | O75164 | AlphaScreen JMJD2A-Tudor / H3K4me3 peptide binding | Potency, µM (titrated, usually from 114 µM), actives largely listed as inhibitors | hit rate 4.4% among 390,000 | AID 504339; also: nearly all actives have a fitted effect of over 50% in size
L3MBTL1 inh: blocks human L3MBTL1 | AlphaScreen L3MBTL1–H3K9me1 peptide binding | Potency, µM (titrated, usually from 57.1 µM), most hits filed as inhibitors | hit rate 0.66% among 230,000 | AID 485360; also: nearly all actives have a fitted effect of over 60% in size
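L3MBTL1 (50 nM) pre-complexed 30 min with biotinylated H3(1-15)K9me1 peptide (75 nM), then compounds added for 30 min at room temperature; AlphaScreen streptavidin donor/nickel chelate acceptor beads (10 ug/mL final) read after 30 min dark incubation.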
A number is an active result; – = inactive; ? = inconclusive; · = not tested or not shown; ! = a repeat was not active; [ ] = another dose, or the depositor's remark. A selection: hits, their analogues and other compounds. The true share with any hit is near 12%. Calls follow the shape of the dose curve; as a rule, active = well fitted curve in the direction sought with a large enough effect; inconclusive = small, poorly fitted or top-dose-only effect, or another doubt; inactive = no such curve, though single readings can be large; an effect the other way counts as inactive or inconclusive.

SMILES	BAZ2B inh	G9a inh	Sfp PPTase inh	HP1b chromo inh	JMJD2A Tudor inh	L3MBTL1 inh
COc1ccc(OC)c(-n2c(CN3CCC(C(N)=O)CC3)nc3ccccc3c2=O)c1	?	?	35.5µM	–	–	–[11.4 µM]
Cn1c(=O)cc(SCC(=O)N2CCN(C3CCCCC3)CC2)c2ccccc21	·	·	·	–	–	·
CCSc1nc2ccccc2c(=O)n1Cc1ccc(F)cc1	–	–	–	–	–	·
N#Cc1nc(-c2cccs2)oc1NCc1ccc2c(c1)OCO2	?	45µM	–	?	–[11.4 µM]	–
CC1(c2ccc(OC(F)F)cc2)NC(=O)N(CC(=O)Nc2ccc(N3CCCCC3)cc2)C1=O (stereo not drawn)	?	7.1µM	·	?	?	–
Cc1ccc2c(c1)cc1c(=O)n(CC(=O)NCc3ccccn3)nc(C)n12	–	·	–	–	–	·
CSc1ccc(CNc2cccc3ccccc23)cc1	–	?	–	–	–	·
CCc1ccc(-n2c(=O)c3ccccc3n3c(=S)[nH]nc23)cc1	–	1.4µM	45µM	–	4.5µM	·
O=[N+]([O-])C(=C1SCCS1)C(=C(Cl)Cl)N1CCCCC1	7.9µM	6.3µM	–	25µM	35µM	·
COc1ccc(C(=O)Nc2nnc(Cc3ccccc3)s2)c(OC)c1	–	–	–	–	–	–
Cc1cnc(C(=O)OCC(=O)Nc2ccc(Br)c(C)c2)cn1	–	–[2.33 µM]	·	–	–	–
NCCc1nnc(SCC(=O)Nc2cccc(Cl)c2)o1	?	50.1µM	–	–	–	·
Cc1ccc(C(=O)C2CCN(CC(=O)Nc3ccc(N(C)C)cc3)CC2)cc1	–	39.8µM	–	–	44.7µM	–
Nc1c2c(nc3ccccc13)CSCC2	·	·	·	–	–	·
Cc1nc2c(C(=O)NCCc3ccccc3)c[nH]n2c(=O)c1Cl	–	50µM	–	–	–	–
COc1ccccc1NC(=O)/C=C/c1ccc2c(c1)OCO2	–	–	–	–	–	·
COc1ccc(Nc2nnc(SCC(=O)NC(=O)Nc3ccc4c(c3)OCCO4)s2)cc1	–	–	–	–	–	–
CC(C)(C)S(=O)(=O)/C(C#N)=C/c1sccc1C1OCCO1	–	–	–	–	71µM	–
O=C(O)c1ccccc1Nc1cc(Cl)cc(Cl)c1	·	·	–	·	·	·
CS(=O)c1ccccc1-c1nc(-c2cccc(Cl)c2)no1 (stereo not drawn)	–	–	–	–	35µM	–
NC(=O)CSc1nnc(NC(=O)c2ccc(S(=O)(=O)N3CCOCC3)cc2)s1	–	·	–	–	–	·
CC1CCN(Cc2c(C(=O)O)nnn2-c2nonc2N)CC1	?	50µM	–	–	–	–
COc1ccccc1N1CCN(C(=O)CC(NC(=O)c2ccccc2Cl)c2ccccc2)CC1 (stereo not drawn)	–	45µM	·	–	–	–
CCOC(=O)c1ccc(N=c2ssnc2Cl)cc1	28µM	1.8µM	–	7.9µM	14µM	·
COc1ccc2c(-c3ccccc3)cc(SCC(=O)NC(N)=O)nc2c1	·	–	–	–	–	–
SMILES	BAZ2B inh	G9a inh	Sfp PPTase inh	HP1b chromo inh	JMJD2A Tudor inh	L3MBTL1 inh
O=C(NC(NNc1ccc([N+](=O)[O-])cc1)(C(F)(F)F)C(F)(F)F)c1ccccc1Cl	?	?	–	–	?	–
Cc1ccc2nc(-c3ccc(NC(=S)NC4CC(C)(C)NC(C)(C)C4)cc3)sc2c1	–	50µM	45µM	–	–	–
COc1cc2c(cc1OC)C(c1ccc(-c3ccc(Cl)c(Cl)c3)o1)=NCC2	?	14µM	20µM	?	18µM	·
Cc1cc(C)cc(NC(=O)C(OC(=O)C2=COCCO2)c2ccccc2)c1 (stereo not drawn)	–	25µM	–	–	–	–
CCc1ccc(CN(Cc2cn[nH]c2-c2ccc(OC)cc2)C(=O)Nc2ccc(C)c(F)c2)cc1	–	–	·	–	–	·
CCCCOc1ccc(C(=O)CCN2CCCCC2)cc1	–	10µM	–	–	–	–
CCOC(=O)c1c(CCl)nc2ccccc2c1C	?	?	–	–	89µM	–
Cc1cccc(NC(=O)c2cccc(N3C(=O)CCC3=O)c2)c1	–	–	–	–	–	·
COC(=O)C1(CC2CC(c3ccccc3)=NO2)CCN(C(=O)OC(C)(C)C)CC1 (stereo not drawn)	·	·	·	–	–	·
CCCNC(=O)N1c2ccccc2Sc2ccccc21	–	·	–	–	–	–
COc1cc(C(=O)N2CCN(S(=O)(=O)c3ccc(Cl)cc3)CC2)ccc1OCC(=O)N1CCOCC1	·	·	·	–	–	·
COc1cc2[nH]c(=S)nc(NCc3cccc(Cl)c3)c2cc1OC	–	–	–	–	–	·
COc1ccc(-c2cc(-c3ccccc3)c(C#N)c(SCC(=O)O)n2)cc1	·	·	·	–	–	·
Cc1cccc(C)c1NC(=O)CCc1nnc2ccc(N3CCCC3)nn12	–	–	–	–	–	·
COc1cccc(CN(C(=O)/C=C/c2ccco2)C2CCS(=O)(=O)C2)c1 (stereo not drawn)	–	18µM	25µM	–	–	·
C#CCOCCOCCOCCNc1nc(N2CCN(C(=O)C([C@@H](C)CC)n3cc(C(N)CO)nn3)CC2)nc(N2CCN(C(=O)[C@H](CCC(=O)O)n3cc(C(N)CC(C)C)nn3)CC2)n1 (stereo partly drawn)	50µM	–[12.7 µM]	–	–	50µM	–
C=CCNC(=O)COc1cc(C)cc(C)c1C	79µM	?	–	–	–	–
CCc1nnc(NC(=O)c2cc(-c3ccncc3)nc3ccccc23)s1	–	?	–	–	–	–
CC(C)(C)c1ccc(CCC2OCC(C[N+]3(C)CCOCC3)O2)cc1 (stereo not drawn)	–	50µM	–	–	?	–
COc1ccc(N(C)C(=O)c2cn(CC(C)C)c(=O)c3cc(OC)c(OC)cc23)cc1	–	–	–	–	–	·
CCCCNC(=O)CCn1c(=O)c2ccccc2n(CC(=O)Nc2ccccc2OCC)c1=O	–	–[12.7 µM]	–	–	–	–
CCC(CC)C(=O)NCc1nc2cccnc2n1Cc1ccc(F)cc1	–	–	·	–	–	·
CC(C)c1ccc(CN2CCSCC2)cc1	?	·	–	?	2.8µM	–
Cc1cccc(NC(=O)CSc2nnc(NC(=O)CN3CCCCC3)s2)c1	–	–	–	·	·	–
COCCN1C(=O)C(=O)/C(=C(/O)c2ccc(S(=O)(=O)N3CCCCC3)cc2)C1c1ccc(OC)cc1 (stereo not drawn)	–	71µM	–	–	–	·
SMILES	BAZ2B inh	G9a inh	Sfp PPTase inh	HP1b chromo inh	JMJD2A Tudor inh	L3MBTL1 inh
C#CCOCCOCCOCCNc1nc(N2CCN(C(=O)Cn3cc(CCO)nn3)CC2)nc(N2CCN(C(=O)Cn3cc(CCCCN)nn3)CC2)n1	·	·	·	–	–	·
Cc1ccc(-c2nc(CN3CCCCC3c3cccc(F)c3)c(C)o2)o1 (stereo not drawn)	–	40µM	–	–	?	–
O=C(NCc1ccncc1)c1ccccc1Nc1ccc(SC(F)F)cc1	–	44.7µM	–	–	–	·
CC1=NN=C(c2ccccc2)C(c2c[nH]c3ccccc23)N1O (stereo not drawn)	–	?	–	–	–	–
O=C(Nc1cccc(F)c1)N1CC[C@@]2(CCCN(C(=O)c3ccco3)C2)C1	·	–[12.7 µM]	–	·	·	·
COc1ccc(/C=c2\s/c(=C/C(=O)c3ccc(C)cc3)[nH]c2=O)cc1OC	–	–	–	–	–	–
